Screens deposited in PubChem BioAssay by National Center for Advancing Translational Sciences (NCATS).
D3 ag = activates the human D3 dopamine receptor | D3R DiscoveRx beta-arrestin cells, luminescence, 90 min | P35462 | max activation, % | AID 652048 | 0.58% of 410,000 active; in the data active means max activation above about 30%; further: 0% is about no effect
Target sequence (P35462 whole entry, looked up): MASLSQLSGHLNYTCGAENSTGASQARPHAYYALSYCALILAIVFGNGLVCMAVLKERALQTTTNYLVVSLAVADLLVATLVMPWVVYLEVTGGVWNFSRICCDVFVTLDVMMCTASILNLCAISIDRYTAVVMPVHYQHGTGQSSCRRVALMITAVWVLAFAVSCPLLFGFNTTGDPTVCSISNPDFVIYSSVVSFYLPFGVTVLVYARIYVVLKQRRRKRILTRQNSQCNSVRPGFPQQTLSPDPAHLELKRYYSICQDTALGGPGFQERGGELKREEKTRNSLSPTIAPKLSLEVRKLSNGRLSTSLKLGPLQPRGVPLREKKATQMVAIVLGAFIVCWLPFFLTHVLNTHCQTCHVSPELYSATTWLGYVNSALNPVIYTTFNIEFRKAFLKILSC
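Agonist-mode cell screen: cells plated at 1500/well and incubated overnight at 37 °C, then exposed to library compounds for 90 min at 37 °C. Detection reagent was added for 30–60 min at room temperature, and luminescence was read.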
S2 tox = viability counter-screen for ATXN expression inhibitors; AID 651635; 0.49% of 400,000 active; Potency, µM (top dose mostly 56.7 µM), hits mostly cytotoxic; S2 cells (HEK-293 line with an ATXN2-luciferase reporter) viability, CellTiter-Fluor protease fluorescence, 24 h; further: potency means the concentration at half of the fitted maximal effect; nearly all actives have a fitted effect of over 40% in size
D3 antag = blocks the human D3 dopamine receptor | P35462 | AID 652054 | 2.5% of 360,000 active | max response, negative = inhibition, % | D3R cells, DiscoveRx beta-arrestin luminescence, antagonist mode; hits give low values; in the data active means max response below about -50%; inconclusive means no clear call, values can overlap the other calls; further: on the % scale 0 is the no-effect control and ±100 the full control effect
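Cells expressing the human receptor were seeded at 1500 cells/well, incubated overnight at 37 degrees C in 5% CO2, then exposed to library compounds with dopamine controls for 90 minutes at 37 degrees C before luminescent detection.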
HepG2 viability = kills HepG2 cells in TGF-b inhibitor counter-screen; HepG2 CAGA-GFP viability, ATP luminescence, 18 h; Potency, µM (highest dose often 46.1 µM), for inactives: at the top dose activity change, negative = cytotoxicity, hits mostly cytotoxic; 0.76% of 410,000 active; further: potency means the concentration at half of the fitted maximal effect
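HepG2 CAGA-GFP cells (1000/well, DMEM with 1% FBS) received compound, then TGF-beta at 500 pg/mL final, and were incubated 18 hours at 37 degrees C. Viability was read by CellTiter-Glo luminescence. Media-only wells were set as complete cell-killing and DMSO as no toxicity.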
ATXN2 expr inh = inhibitors of ATXN2 expression; 0.72% of 360,000 active; HEK-293 ATXN2-luciferase reporter, luminescence, 24 h; Potency, µM (highest dose often 57 µM), inactives show at the top dose activity change, negative = inhibition, usual class: inhibitors; AID 1745845; further: potency means the concentration at half of the fitted maximal effect; on the % scale 0 is the no-effect control and ±100 the full control effect; nearly all actives have a fitted effect of over 55% in size
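qHTS (up to 57 uM final) was run with 24 h compound exposure of reporter cells at 37 °C. Each well was multiplexed: SteadyGlo luminescence measured ATXN2-luciferase expression after a fluorogenic Gly-Phe-AFC viability readout (25 uM final).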
TGFb inhibitor = blocks TGF-b signaling; HepG2 CAGA-GFP TGF-b/SMAD3 reporter, GFP fluorescence, 18 h; TGF-beta stimulated, 500 pg/mL final; Potency, µM (series often up to 46.1 µM), without a hit: at the top dose activity, negative = inhibition, usual class: inhibitors; 1.2% of 410,000 active; further: potency means the concentration at half of the fitted maximal effect; on the % scale 0 is the no-effect control and ±100 the full control effect; nearly all actives have a fitted effect of over 65% in size
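TGF-beta reporter screen: HEPG2 CAGA-GFP, 1% FBS, 500 pg/mL TGF-beta final, 18 h; per-cell GFP summed per well; curves fitted and categorized by class.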
Starred values were filed as active, the others as inactive; [ ] = remark or other dose. An excerpt weighted towards active compounds, which were near 4.8% of everything screened. Unless noted, the call rests on the fitted dose curve; in most records, active means well fitted curve in the direction sought with a large enough effect; inconclusive means small, poorly fitted or top-dose-only effect, or another doubt; inactive means no such curve, though single readings can be large; an effect the other way counts as inactive or inconclusive.

Results for COc1ccc(C(O)c2nc(-c3ccccc3)cs2)cc1 (stereo unspecified) ?
D3 ag: 63*; S2 tox: inactive; D3 antag: -7; HepG2 viability: -30%; ATXN2 expr inh: 4%; TGFb inhibitor: -22%

What do the screens show for `CCN(CC)C(=O)C1CCCN(Cc2ccccc2)C1` (stereo unspecified)?
D3 ag: -1; S2 tox: inactive; D3 antag: -23; HepG2 viability: 5%; ATXN2 expr inh: 3%; TGFb inhibitor: 4%

What do the screens show for `Cc1c(Cl)cccc1NC(=S)N=Nc1c(O)n(CN2CCOCC2)c2ccccc12`?
D3 ag: 8; S2 tox: inconclusive; D3 antag: 6; HepG2 viability: -27%; ATXN2 expr inh: inconclusive; TGFb inhibitor: 5µM*

What do the screens show for `Cc1c(C(=O)NC2CC2)oc2ccccc12`?
D3 ag: -1; S2 tox: inactive; D3 antag: -2; HepG2 viability: 6%; TGFb inhibitor: 15%

Results for COc1ccc(C2=NS(=O)(=O)N(C)C(C(=O)Nc3ccc4c(c3)OCO4)=C2)cc1 ?
D3 ag: -10; S2 tox: inactive; D3 antag: -103*; HepG2 viability: -30%; ATXN2 expr inh: 0%; TGFb inhibitor: inconclusive

How did COc1ccc(OCc2cccc(C(=O)O)c2)cc1 do in these assays?
D3 ag: -1; S2 tox: inactive; D3 antag: 16; HepG2 viability: -57%; ATXN2 expr inh: 0.32µM*; TGFb inhibitor: 3%

What do the screens show for `Cc1cc(S(=O)(=O)Nc2ccc3oc4c(c3c2)CCCC4)ccc1Cl`?
D3 ag: -1; S2 tox: inconclusive; HepG2 viability: -98%; ATXN2 expr inh: inconclusive; TGFb inhibitor: 16µM*

How did Cc1ncc2c(c1CNC(=O)/C=C/c1cccs1)CCN(C(=O)c1c(C)noc1C)C2 do in these assays?
S2 tox: inactive

How did COc1ccc2nc(C)cc(Nc3ccc(Cl)c(Cl)c3)c2c1 do in these assays?
D3 ag: -21; S2 tox: 22µM*; HepG2 viability: 11µM*; ATXN2 expr inh: 25µM*; TGFb inhibitor: inconclusive

What do the screens show for `Cc1ccccc1NC(=O)c1c(NC(=O)C(F)(F)F)sc2c1CCCCC2`?
D3 ag: -4; HepG2 viability: -38%; TGFb inhibitor: 1.4µM*

What do the screens show for `CCc1ccc(S(=O)(=O)/N=C2\C=C(Nc3ccc(O)cc3)C(=O)c3ccccc32)cc1`?
D3 ag: -30; S2 tox: 7.1µM*; D3 antag: -90*; HepG2 viability: 1.1µM*; ATXN2 expr inh: 3.5µM*; TGFb inhibitor: 0.89µM*

What do the screens show for `COc1ccc(CNC(=O)CSc2ncc3c(n2)-c2ccc(Cl)cc2N(Cc2ccc(F)cc2)S3(=O)=O)cc1OC`?
D3 ag: -23; S2 tox: inactive; HepG2 viability: -22%; ATXN2 expr inh: -13%; TGFb inhibitor: -10%

What do the screens show for `COc1cc(/C=N\Nc2nc3ccccc3[nH]2)cc(OC)c1OC`?
D3 ag: -2; S2 tox: inactive; D3 antag: -2; HepG2 viability: -38%; ATXN2 expr inh: 4%; TGFb inhibitor: inconclusive

How did COc1cccc(CNC(=O)COCc2cc(-c3ccc4c(c3)OCO4)on2)c1 do in these assays?
D3 ag: 5; HepG2 viability: -15%; TGFb inhibitor: inconclusive

What do the screens show for `CN(Cc1ccccc1)C(=O)C1CCCN(Cc2ccc(Cl)cc2)C1` (stereo unspecified)?
D3 ag: -17; S2 tox: inactive; D3 antag: -68*; HepG2 viability: -10%; ATXN2 expr inh: 0%; TGFb inhibitor: 0%

What do the screens show for `CCOC(=O)C(=NCC1CCCO1)NNc1ccccc1Cl` (stereo unspecified)?
D3 ag: -3; S2 tox: inactive; D3 antag: -5; HepG2 viability: 1.3µM*; ATXN2 expr inh: -9%; TGFb inhibitor: -5%

What do the screens show for `Cc1ccc(S(=O)(=O)c2c(O)cc(C)c(NS(=O)(=O)c3ccc(Br)cc3)c2C)cc1`?
D3 ag: -13; S2 tox: inactive; HepG2 viability: -56%; ATXN2 expr inh: inconclusive; TGFb inhibitor: inconclusive

Results for ON=C1c2cc(OCCN3CCCCC3)ccc2-c2ccc(OCCN3CCCCC3)cc21 ?
D3 ag: -26; S2 tox: inconclusive; D3 antag: inconclusive; HepG2 viability: -53%; ATXN2 expr inh: inconclusive; TGFb inhibitor: inconclusive

What do the screens show for `O=C(NCCc1ccncc1)c1cnn(-c2ncc3c(n2)-c2ccccc2CCC3)c1C1CC1`?
S2 tox: inactive

What do the screens show for `O=C1C(Cl)=C(NS(=O)(=O)c2ccc([N+](=O)[O-])cc2)C(=O)c2ccccc21`?
D3 ag: -8; S2 tox: 40µM*; D3 antag: inconclusive; HepG2 viability: -191%; ATXN2 expr inh: 18µM*; TGFb inhibitor: inconclusive

Results for COc1ccc(CN2CCCC(C(=O)N3CCc4ccccc4C3)C2)cc1OC (stereo unspecified) ?
D3 ag: -19; S2 tox: inactive; D3 antag: -61*; HepG2 viability: -7%; ATXN2 expr inh: -20%; TGFb inhibitor: 0%

What do the screens show for `COc1ccc(/C=C/C(=O)c2ccc(OC)cc2OC)c(OC)c1`?
D3 ag: 35*; S2 tox: inactive; D3 antag: -3; HepG2 viability: 3%; ATXN2 expr inh: -26%; TGFb inhibitor: 42%

What do the screens show for `O=C1C=CC(=O)N1CCCCCCCCCCN1C(=O)C=CC1=O`?
D3 ag: -19; S2 tox: 8.9µM*; D3 antag: -100*; HepG2 viability: -28%; ATXN2 expr inh: 10µM*; TGFb inhibitor: 13µM*

How did CCNC1=C(Cl)C(=O)c2ccccc2C1=O do in these assays?
D3 ag: 3; S2 tox: inactive; D3 antag: inconclusive; HepG2 viability: 13µM*; ATXN2 expr inh: -23%; TGFb inhibitor: inconclusive

How did S=C(Nc1ccc(CN2CCCCC2)cc1)Nc1cccc(Cl)c1Cl do in these assays?
D3 ag: -55; S2 tox: inconclusive; D3 antag: -76*; HepG2 viability: -1%; ATXN2 expr inh: -5%; TGFb inhibitor: -2%

How did Cc1ccc(S(=O)(=O)/N=C2/C=C(C3C(=O)CC(C)(C)CC3=O)C(=O)c3ccccc32)cc1 do in these assays?
D3 ag: -5; S2 tox: inactive; D3 antag: -11; HepG2 viability: -76%; ATXN2 expr inh: 17%; TGFb inhibitor: inconclusive

Results for O=C(/C=C/c1cccc(Cl)c1)c1ccc([N+](=O)[O-])o1 ?
D3 ag: -10; S2 tox: 8.9µM*; D3 antag: -84*; HepG2 viability: 13µM*; ATXN2 expr inh: 4.5µM*; TGFb inhibitor: 3.5µM*
